# Key:
# [1] = molecular target: T1, Inhibitor of nuclear factor kappa-B kinase subunit epsilon (Homo sapiens) (UniProt Q14164); settings: at 1 µM;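 further: reported values are averaged percent inhibition figures against human IKKε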
# T1 sequence (whole entry): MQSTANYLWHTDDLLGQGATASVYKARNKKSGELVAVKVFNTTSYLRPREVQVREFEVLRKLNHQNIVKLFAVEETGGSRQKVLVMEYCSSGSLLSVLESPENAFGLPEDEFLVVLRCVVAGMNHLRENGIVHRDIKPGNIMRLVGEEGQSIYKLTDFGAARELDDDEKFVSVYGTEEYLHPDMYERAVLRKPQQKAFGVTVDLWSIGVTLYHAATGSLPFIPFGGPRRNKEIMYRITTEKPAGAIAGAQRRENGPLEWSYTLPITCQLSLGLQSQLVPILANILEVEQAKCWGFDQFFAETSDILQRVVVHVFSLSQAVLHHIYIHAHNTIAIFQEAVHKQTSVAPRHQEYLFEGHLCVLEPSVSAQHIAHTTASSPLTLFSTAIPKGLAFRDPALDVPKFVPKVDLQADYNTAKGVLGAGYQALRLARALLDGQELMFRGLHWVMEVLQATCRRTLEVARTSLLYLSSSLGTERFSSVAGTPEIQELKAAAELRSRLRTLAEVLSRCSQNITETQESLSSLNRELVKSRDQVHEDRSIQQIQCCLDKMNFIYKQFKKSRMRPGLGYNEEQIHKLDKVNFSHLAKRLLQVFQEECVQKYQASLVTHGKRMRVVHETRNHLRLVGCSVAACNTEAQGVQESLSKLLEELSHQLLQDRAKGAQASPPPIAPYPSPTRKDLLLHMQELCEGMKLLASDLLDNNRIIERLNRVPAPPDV
# [2] = molecular target: T2, Serine/threonine-protein kinase Nek1 (Homo sapiens) (UniProt Q96PY6); settings: at 0.1 µM
# T2 sequence (whole entry): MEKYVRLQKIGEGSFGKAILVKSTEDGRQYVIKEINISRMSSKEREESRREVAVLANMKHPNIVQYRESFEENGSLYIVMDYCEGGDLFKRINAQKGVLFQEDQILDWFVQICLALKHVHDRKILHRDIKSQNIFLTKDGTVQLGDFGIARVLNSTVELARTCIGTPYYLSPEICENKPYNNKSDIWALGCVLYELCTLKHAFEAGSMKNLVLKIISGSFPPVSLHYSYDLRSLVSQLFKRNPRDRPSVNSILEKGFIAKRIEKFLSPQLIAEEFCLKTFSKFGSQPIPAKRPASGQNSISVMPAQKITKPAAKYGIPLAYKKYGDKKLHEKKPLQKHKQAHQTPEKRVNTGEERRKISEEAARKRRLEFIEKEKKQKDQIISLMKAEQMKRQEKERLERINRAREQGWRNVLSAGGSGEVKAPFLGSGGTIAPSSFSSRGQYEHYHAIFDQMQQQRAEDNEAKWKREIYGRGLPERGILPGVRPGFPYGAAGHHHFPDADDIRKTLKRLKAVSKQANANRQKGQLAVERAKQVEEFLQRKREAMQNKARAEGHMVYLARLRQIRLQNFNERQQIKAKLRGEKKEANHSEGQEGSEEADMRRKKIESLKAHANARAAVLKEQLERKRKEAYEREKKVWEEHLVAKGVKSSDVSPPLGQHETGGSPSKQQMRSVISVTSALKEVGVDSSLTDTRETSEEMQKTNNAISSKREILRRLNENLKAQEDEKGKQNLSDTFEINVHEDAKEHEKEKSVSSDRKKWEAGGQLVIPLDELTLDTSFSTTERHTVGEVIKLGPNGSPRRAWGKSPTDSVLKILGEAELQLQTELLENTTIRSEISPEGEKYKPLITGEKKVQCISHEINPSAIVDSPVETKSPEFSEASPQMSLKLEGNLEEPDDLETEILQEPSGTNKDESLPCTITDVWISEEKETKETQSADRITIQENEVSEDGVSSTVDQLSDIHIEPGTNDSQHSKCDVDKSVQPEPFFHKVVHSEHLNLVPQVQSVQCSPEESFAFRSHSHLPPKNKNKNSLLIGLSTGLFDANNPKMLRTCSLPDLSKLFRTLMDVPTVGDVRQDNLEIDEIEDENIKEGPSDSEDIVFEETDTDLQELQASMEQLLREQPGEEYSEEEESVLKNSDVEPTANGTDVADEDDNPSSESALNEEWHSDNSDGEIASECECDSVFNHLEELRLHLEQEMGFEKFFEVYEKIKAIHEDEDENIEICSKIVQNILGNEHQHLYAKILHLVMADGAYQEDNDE
# [3] = molecular target: T2, Serine/threonine-protein kinase Nek1 (Homo sapiens); settings: at 1 µM
# [4] = molecular target: T3, Serine/threonine-protein kinase Nek2 (Homo sapiens) (UniProt P51955); settings: at 0.1 µM
# T3 sequence (whole entry): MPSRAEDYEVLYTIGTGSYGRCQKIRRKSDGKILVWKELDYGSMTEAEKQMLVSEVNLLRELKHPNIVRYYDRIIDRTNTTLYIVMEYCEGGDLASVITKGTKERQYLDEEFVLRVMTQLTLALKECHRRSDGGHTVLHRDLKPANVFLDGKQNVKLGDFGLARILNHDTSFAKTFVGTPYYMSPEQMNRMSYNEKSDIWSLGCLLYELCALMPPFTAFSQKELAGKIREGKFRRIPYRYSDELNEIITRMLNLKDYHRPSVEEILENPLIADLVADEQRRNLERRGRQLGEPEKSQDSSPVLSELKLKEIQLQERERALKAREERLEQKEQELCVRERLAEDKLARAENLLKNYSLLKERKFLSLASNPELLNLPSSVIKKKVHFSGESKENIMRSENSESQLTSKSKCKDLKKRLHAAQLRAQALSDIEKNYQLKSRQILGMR
# [5] = molecular target: T3, Serine/threonine-protein kinase Nek2 (Homo sapiens); settings: at 1 µM
# [6] = molecular target: Serine/threonine-protein kinase Nek6 (Homo sapiens) (UniProt Q9HC98); settings: at 0.1 µM
# Sequence of Serine/threonine-protein kinase Nek6 (Homo sapiens) (Q9HC98 whole entry): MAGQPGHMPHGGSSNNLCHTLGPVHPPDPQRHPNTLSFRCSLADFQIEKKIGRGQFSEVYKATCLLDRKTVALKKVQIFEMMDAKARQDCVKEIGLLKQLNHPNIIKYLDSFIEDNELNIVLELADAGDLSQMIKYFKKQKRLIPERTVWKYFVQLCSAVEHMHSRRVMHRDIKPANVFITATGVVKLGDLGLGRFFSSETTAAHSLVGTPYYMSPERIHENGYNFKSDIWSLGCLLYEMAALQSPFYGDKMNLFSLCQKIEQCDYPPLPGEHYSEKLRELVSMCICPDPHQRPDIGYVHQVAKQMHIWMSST
# [7] = molecular target: Serine/threonine-protein kinase Nek6 (Homo sapiens) (UniProt Q9HC98); settings: at 1 µM
# [8] = molecular target: Serine/threonine-protein kinase Nek7 (Homo sapiens) (UniProt Q8TDX7); settings: at 0.1 µM
# Sequence of Serine/threonine-protein kinase Nek7 (Homo sapiens) (Q8TDX7 whole entry, looked up): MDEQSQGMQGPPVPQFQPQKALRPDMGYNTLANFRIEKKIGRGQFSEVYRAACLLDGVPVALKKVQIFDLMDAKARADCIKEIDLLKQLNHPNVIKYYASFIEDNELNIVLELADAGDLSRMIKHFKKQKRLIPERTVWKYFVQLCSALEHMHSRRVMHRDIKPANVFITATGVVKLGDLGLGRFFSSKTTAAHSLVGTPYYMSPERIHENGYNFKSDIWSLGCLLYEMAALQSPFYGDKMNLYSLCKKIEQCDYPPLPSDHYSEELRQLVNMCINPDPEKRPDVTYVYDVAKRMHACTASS
# [9] = molecular target: Serine/threonine-protein kinase Nek7 (Homo sapiens) (UniProt Q8TDX7); settings: at 1 µM
# [10] = molecular target: T4, Serine/threonine-protein kinase Nek9 (Homo sapiens) (UniProt Q8TD19); settings: at 0.1 µM
# T4 sequence (whole entry): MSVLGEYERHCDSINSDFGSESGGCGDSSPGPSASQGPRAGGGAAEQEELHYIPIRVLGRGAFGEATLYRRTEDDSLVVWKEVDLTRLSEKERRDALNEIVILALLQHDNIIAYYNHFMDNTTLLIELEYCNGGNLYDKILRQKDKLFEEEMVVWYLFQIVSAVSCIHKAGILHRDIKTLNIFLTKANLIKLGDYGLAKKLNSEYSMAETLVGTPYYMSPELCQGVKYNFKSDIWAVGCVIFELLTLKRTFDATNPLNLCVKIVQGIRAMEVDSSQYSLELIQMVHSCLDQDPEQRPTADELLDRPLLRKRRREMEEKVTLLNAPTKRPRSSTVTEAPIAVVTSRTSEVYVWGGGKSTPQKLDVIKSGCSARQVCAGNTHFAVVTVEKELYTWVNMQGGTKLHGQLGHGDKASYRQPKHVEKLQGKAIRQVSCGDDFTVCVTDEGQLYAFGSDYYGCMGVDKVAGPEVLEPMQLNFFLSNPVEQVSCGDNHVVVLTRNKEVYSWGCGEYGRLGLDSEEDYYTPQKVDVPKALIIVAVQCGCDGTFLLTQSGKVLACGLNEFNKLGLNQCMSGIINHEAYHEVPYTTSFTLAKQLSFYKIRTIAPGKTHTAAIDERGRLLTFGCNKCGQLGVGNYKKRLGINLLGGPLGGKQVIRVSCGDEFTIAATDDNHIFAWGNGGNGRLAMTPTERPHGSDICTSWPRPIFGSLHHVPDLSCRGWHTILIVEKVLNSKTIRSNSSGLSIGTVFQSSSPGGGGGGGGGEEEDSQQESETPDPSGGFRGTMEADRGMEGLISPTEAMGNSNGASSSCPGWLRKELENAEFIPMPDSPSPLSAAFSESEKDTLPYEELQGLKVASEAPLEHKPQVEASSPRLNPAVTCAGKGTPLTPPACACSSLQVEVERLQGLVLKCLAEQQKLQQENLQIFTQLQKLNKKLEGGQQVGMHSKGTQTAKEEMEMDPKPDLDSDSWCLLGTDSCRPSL
# [11] = molecular target: T4, Serine/threonine-protein kinase Nek9 (Homo sapiens); settings: at 1 µM
# [12] = molecular target: Serine/threonine-protein kinase PLK1 (Homo sapiens) (UniProt P53350); settings: at 0.1 µM
# Sequence of Serine/threonine-protein kinase PLK1 (Homo sapiens) (P53350 whole entry): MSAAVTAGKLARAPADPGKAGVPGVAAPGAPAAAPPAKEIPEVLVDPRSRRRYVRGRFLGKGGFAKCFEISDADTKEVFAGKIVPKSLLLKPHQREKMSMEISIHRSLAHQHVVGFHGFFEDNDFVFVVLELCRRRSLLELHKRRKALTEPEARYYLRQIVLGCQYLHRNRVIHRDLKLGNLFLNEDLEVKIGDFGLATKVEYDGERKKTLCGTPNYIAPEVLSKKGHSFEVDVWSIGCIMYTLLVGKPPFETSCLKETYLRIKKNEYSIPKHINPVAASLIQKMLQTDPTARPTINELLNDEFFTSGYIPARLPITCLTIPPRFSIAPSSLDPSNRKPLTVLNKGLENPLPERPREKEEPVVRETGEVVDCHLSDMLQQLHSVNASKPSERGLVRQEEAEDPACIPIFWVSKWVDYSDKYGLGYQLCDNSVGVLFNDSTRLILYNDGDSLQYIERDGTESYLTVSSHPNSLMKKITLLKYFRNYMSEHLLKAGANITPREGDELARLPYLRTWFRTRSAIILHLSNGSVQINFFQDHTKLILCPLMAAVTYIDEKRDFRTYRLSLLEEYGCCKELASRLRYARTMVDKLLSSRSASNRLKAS
# [13] = molecular target: Serine/threonine-protein kinase PLK1 (Homo sapiens) (UniProt P53350); settings: at 1 µM
# [14] = molecular target: T5, Dual specificity protein kinase TTK (Homo sapiens) (UniProt P33981); settings: at 0.1 µM
# T5 sequence (whole entry): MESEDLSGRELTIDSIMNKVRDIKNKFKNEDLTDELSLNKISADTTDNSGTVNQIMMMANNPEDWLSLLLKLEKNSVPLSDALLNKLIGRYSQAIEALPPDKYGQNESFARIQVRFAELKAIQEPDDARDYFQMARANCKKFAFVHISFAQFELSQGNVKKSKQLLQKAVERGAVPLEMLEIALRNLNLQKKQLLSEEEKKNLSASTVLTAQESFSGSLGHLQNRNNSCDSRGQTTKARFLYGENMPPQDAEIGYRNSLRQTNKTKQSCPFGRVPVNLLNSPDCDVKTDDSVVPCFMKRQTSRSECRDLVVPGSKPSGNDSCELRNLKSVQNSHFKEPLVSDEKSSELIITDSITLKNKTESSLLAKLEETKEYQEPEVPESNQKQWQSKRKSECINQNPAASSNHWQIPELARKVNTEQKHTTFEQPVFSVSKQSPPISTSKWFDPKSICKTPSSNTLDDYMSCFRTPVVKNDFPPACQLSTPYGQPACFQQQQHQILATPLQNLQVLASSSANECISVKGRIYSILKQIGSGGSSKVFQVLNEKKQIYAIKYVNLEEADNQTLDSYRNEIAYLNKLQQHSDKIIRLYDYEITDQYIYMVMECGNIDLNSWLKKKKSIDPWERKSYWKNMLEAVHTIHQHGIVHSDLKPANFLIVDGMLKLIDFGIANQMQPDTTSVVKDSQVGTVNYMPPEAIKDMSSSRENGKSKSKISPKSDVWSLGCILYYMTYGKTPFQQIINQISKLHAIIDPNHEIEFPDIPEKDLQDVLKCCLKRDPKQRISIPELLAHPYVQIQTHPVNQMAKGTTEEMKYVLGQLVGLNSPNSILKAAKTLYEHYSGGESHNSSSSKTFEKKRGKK
# [15] = test system: T6, Receptor-type tyrosine-protein kinase FLT3 (Homo sapiens), P36888 [D835Y]; settings: at 1 µM
# T6 sequence (whole entry): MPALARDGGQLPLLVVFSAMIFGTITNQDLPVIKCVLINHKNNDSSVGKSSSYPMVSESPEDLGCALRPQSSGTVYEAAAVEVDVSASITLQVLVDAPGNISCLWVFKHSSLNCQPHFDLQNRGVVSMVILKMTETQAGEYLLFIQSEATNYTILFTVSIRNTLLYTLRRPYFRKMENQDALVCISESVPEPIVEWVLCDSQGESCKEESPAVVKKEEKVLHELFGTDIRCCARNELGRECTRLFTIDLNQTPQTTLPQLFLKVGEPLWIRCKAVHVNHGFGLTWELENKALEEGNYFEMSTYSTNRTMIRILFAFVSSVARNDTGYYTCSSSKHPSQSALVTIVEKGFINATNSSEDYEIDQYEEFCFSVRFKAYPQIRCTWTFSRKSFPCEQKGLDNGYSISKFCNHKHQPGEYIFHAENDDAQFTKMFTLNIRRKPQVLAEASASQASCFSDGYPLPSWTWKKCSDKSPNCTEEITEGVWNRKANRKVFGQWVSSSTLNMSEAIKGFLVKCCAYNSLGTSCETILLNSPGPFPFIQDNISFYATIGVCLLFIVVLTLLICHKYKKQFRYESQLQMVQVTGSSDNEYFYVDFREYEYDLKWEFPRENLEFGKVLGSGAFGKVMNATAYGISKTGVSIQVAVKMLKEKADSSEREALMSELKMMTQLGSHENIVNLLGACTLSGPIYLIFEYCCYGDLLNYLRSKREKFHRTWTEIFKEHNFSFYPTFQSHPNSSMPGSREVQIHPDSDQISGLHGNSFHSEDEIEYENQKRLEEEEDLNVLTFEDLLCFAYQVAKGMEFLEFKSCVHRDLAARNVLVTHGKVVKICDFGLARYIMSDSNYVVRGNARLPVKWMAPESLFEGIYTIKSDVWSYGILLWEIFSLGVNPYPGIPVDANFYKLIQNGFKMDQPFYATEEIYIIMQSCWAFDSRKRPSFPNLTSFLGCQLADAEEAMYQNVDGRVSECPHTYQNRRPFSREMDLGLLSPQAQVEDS
# [16] = molecular target: Vascular endothelial growth factor receptor 3 (Homo sapiens) (UniProt P35916); settings: at 0.1 µM
# Sequence of Vascular endothelial growth factor receptor 3 (Homo sapiens) (P35916 whole entry): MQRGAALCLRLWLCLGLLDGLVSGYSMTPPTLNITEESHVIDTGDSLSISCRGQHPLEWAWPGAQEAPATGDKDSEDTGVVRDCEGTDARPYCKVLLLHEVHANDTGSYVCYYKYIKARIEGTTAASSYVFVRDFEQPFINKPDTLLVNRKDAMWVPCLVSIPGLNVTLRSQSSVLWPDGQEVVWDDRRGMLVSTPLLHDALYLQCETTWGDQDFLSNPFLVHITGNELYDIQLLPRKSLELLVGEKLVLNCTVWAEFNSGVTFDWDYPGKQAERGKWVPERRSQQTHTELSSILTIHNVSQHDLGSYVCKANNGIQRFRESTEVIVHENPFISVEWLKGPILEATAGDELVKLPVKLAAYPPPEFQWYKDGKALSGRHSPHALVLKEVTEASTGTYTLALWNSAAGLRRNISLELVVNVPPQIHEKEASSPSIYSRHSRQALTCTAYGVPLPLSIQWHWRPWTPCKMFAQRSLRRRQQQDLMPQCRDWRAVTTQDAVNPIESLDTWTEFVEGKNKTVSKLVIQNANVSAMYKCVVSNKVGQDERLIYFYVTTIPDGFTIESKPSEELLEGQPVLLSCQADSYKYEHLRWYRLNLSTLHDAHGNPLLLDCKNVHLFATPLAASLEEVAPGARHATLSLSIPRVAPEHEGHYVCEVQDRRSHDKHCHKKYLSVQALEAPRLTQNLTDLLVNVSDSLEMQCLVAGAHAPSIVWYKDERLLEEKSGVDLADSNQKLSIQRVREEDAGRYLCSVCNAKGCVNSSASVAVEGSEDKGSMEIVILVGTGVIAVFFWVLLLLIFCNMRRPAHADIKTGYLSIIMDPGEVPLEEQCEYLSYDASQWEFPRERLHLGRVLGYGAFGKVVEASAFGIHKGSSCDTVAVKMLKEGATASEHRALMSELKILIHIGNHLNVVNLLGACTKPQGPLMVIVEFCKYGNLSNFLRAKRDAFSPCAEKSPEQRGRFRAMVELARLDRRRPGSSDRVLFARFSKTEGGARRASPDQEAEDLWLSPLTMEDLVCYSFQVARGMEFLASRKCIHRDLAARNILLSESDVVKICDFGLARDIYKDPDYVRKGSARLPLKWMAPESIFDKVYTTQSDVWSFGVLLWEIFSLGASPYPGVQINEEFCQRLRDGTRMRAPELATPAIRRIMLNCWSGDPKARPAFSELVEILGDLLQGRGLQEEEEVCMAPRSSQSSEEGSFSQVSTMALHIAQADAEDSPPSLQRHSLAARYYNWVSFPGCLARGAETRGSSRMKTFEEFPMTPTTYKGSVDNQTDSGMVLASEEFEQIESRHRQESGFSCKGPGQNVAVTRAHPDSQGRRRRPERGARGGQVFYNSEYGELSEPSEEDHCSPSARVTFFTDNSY
# [17] = molecular target: Vascular endothelial growth factor receptor 3 (Homo sapiens) (UniProt P35916); settings: at 1 µM
# [18] = molecular target: Macrophage colony-stimulating factor 1 receptor (Homo sapiens) (UniProt P07333); settings: at 0.1 µM
# Sequence of Macrophage colony-stimulating factor 1 receptor (Homo sapiens) (P07333 whole entry): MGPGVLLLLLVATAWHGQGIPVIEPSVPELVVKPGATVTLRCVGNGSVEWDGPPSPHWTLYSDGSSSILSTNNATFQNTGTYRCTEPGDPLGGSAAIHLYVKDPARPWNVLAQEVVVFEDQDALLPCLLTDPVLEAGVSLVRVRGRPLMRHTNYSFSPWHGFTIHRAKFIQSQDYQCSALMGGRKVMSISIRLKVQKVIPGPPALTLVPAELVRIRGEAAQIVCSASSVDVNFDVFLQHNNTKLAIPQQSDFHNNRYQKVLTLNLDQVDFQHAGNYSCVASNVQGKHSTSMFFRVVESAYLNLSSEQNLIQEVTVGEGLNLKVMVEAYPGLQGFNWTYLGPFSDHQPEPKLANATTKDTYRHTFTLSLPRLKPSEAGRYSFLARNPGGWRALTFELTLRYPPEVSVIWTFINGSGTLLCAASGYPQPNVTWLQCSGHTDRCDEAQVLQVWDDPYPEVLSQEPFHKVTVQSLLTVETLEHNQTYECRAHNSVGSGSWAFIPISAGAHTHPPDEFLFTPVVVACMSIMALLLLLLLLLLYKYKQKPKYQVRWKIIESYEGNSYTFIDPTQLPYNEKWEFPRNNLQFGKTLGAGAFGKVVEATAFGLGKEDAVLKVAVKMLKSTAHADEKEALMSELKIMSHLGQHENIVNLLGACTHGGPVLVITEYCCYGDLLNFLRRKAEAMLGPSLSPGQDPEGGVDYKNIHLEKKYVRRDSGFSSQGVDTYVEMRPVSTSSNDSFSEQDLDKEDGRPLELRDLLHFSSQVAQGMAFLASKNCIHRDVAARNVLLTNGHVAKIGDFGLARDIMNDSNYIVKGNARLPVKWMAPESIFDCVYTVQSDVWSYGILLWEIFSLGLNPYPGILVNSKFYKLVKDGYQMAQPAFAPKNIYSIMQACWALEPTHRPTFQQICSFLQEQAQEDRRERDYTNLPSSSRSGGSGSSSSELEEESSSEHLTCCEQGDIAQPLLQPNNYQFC
# [19] = molecular target: Macrophage colony-stimulating factor 1 receptor (Homo sapiens) (UniProt P07333); settings: at 1 µM
# [20] = molecular target: Tyrosine-protein kinase Fyn (Homo sapiens) (UniProt P06241); settings: at 0.1 µM
# Sequence of Tyrosine-protein kinase Fyn (Homo sapiens) (P06241 2-537 limits assumed): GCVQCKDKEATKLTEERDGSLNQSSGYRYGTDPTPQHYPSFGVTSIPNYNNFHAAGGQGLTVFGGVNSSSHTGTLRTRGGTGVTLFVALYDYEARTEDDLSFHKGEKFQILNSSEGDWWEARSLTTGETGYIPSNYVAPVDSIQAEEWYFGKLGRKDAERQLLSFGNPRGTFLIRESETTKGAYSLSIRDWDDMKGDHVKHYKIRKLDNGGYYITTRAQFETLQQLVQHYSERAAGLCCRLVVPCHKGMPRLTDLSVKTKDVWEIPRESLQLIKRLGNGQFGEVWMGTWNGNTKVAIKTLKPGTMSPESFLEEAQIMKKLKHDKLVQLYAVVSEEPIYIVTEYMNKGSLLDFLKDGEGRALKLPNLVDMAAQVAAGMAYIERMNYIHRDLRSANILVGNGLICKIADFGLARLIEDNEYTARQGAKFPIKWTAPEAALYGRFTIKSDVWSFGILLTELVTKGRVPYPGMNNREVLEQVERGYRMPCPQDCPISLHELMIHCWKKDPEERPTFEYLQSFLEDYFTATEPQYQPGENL
compound,measurement,setting,value
c1ccc(COc2ccc(Nc3ncnc4ccc(-c5ccco5)cc34)cc2)cc1,inhibition,[1],3.49%
same,inhibition,[2],0.6%
same,inhibition,[3],1.07%
same,inhibition,[4],1.15%
same,inhibition,[5],0.92%
same,inhibition,[6],-0.18%
same,inhibition,[7],-0.36%
same,inhibition,[8],-0.99%
same,inhibition,[9],1.84%
same,inhibition,[10],1.17%
same,inhibition,[11],5.01%
same,inhibition,[12],1.78%
same,inhibition,[13],0.52%
same,inhibition,[14],5.13%
same,inhibition,[15],-0.59%
same,inhibition,[16],1.83%
same,inhibition,[17],0.93%
same,inhibition,[18],-2.64%
same,inhibition,[19],0.74%
same,inhibition,[20],0.27%
CC(=O)NCc1cccc(C#Cc2cncnc2Nc2ccc(OCc3cccc(F)c3)c(Cl)c2)c1,inhibition,[1],-1%
same,inhibition,[2],0.64%
same,inhibition,[3],1.25%
same,inhibition,[4],0.96%
same,inhibition,[5],0.7%
same,inhibition,[6],-1.02%
same,inhibition,[7],-2.65%
same,inhibition,[8],4.09%
same,inhibition,[9],2.44%
same,inhibition,[10],0.38%
same,inhibition,[11],-3.77%
same,inhibition,[12],1.79%
same,inhibition,[13],1.35%
same,inhibition,[14],8.83%
same,inhibition,[15],-1.12%
same,inhibition,[16],2.27%
same,inhibition,[17],3.6%
same,inhibition,[18],1.13%
same,inhibition,[19],0.82%
same,inhibition,[20],1.08%

# From ChEMBL document CHEMBL1961873, “Compounds: GSK PKIS; Assays: Nanosyn kinase panel” (2012)
